Compounds with a hit are over-represented: about 4% of the library has one in this group of screens.
MITF TRPM1 HTS = increases MITF-driven TRPM1 promoter luciferase signal; SK-MEL-5 TRPM1-promoter luciferase, 24 h; % of positive control, neutral wells = 0; 300,000 tested, 0.75% active; activation, % at 12.5 µM;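 active = mean activation of at least 80% with every replicate also reaching 80%; inconclusive = mean reaches 80% but some replicate falls short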;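 note: 0% = neutral control wells and 100% = parthenolide positive control wells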
esBAF inh = SWI/SNF esBAF complex inhibition; mouse ES cells, Bmi1-luciferase knock-in reporter, 24 h; 100% = twice the neutral-well signal; reporter increase, % at 12.5 µM; 350,000 tested, 2% active; in the data active = activation above about 40%; inconclusive = no clear call, values can overlap the other calls;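 note: 0% = median of the plate's neutral control wells and 100% = double that signal; a rise in the Bmi1 reporter signal indicates esBAF inhibition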
PAX8 reporter = PAX8 transcriptional activity inhibition; RMG-I TPO-luciferase reporter, SteadyGlo, 24 h; inhibition, % at 12.6 µM; 360,000 tested, 1.2% active; AID 652154;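 active = mean replicate inhibition at least 60% with every replicate also reaching 60%; inconclusive = only one of the two criteria is met; inactive = mean below 60% and not all replicates reaching 60%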;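 note: luciferase light reporting Pax8 driven TPO promoter activity; plate controls were median of neutral control wells for no effect and mitoxantrone controls for full effect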
EWS-Fli inh = EWS/Fli transcriptional activity inhibition. A673 NR0B1-luciferase reporter, viability-normalised. inhibition, % at 12.6 µM. 350,000 tested, 0.67% active;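 active = mean inhibition of at least 50% after viability correction, with every replicate also passing that limit; inconclusive = mean reaches 50% but only one of two replicates passes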;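 note: firefly luciferase signal divided by Alamar Blue viability fluorescence both relative to DMSO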
MITF TRPM1 inh = MITF TRPM1 promoter inhibition in SK-MEL-5 cells; AID 488899; SK-MEL-5 TRPM1 promoter luciferase, 24 h; inhibition, % at 12.5 µM; 330,000 tested, 0.83% active;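 active = mean inhibition across replicates of 60% or more, whatever share of single replicates reaches that level; inconclusive = some that reach 60%, reason not given; inactive = mean inhibition across replicates below 60%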
Wnt act = activators of Wnt/beta-catenin signaling. 300,000 tested, 1.2% active. activation, % at 9.35 µM. Wnt/beta-catenin reporter cell assay, activator, plate reader; in the data active = activation above about 30%, passing the limit was not always enough; inconclusive = no clear call, values can overlap the other calls;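 note: 0% = neutral control wells and 100% = positive control wells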
* hit, by the source's call; ? = inconclusive; nt = no result given.

SMILES	MITF TRPM1 HTS	esBAF inh	PAX8 reporter	EWS-Fli inh	MITF TRPM1 inh	Wnt act
CCCN1CCN(CCCNC(=O)c2ccc3nc(N4CCCCC4)sc3c2)CC1	22.3	77.0*	-144.3	-62.8	-22.3	-1.4
Cc1ccc2nsnc2c1NC(=O)c1ccc(-c2cc(Cl)ccc2Cl)o1	-73.2	nt	nt	nt	71.9*	nt
CC(=O)c1c(C)[nH]c(C(=O)OCC(=O)c2c[nH]c3ccccc23)c1C	6.1	53.0*	-65.1	-93.1	-6.3	17.2
O=[N+]([O-])c1cc(-c2ccc(C(=S)N3CCOCC3)o2)ccc1Cl	7.9	13.9	38.4	-28.2	-7.2	2.0
CCCCOc1ccc(C(=O)N=c2sccn2C)cc1OC	?	57.3*	-83.0	-79.0	-90.1	36.7*
CS(=O)(=O)c1ccc2nc(NC(=O)c3cc4ccccc4o3)sc2c1	31.2	67.5*	-94.9	nt	-26.1	16.5
Cc1nnc2sc(-c3ccc(N(C)C)cc3)nn2c1=O	108.7*	-11.4	-54.1	-30.3	-101.4	24.4
Cc1ccc(S(=O)(=O)N[C@@H]2C=C[C@@H](CC(=O)NCCN3CCCCC3)O[C@@H]2CO)cc1	nt	-0.2	-1.0	4.1	nt	nt
COc1cc(/C=N/N=C(\N)c2nonc2N)ccc1O	52.6	nt	-67.7	-66.5	-108.4	18.4
O=C(Nc1cccc(Cl)c1)NC1CCCCC1	nt	nt	nt	nt	-31.7	nt
O=C(CSc1ncccc1-c1nc2ccccc2[nH]1)N1CCc2ccccc21	30.5	nt	89.8*	-47.7	-28.3	-1.2
Cc1c(CN(C)C)c2c(n1C)C(=O)c1ccc(Br)cc1-2	-4.7	-2.2	nt	nt	3.6	nt
CNC(=O)C1(C)Cc2c(-c3ccc(NC(C)=O)cc3)ccnc2O1 (centres undefined)	nt	-2.8	11.3	3.4	nt	0.3
CN(c1ccc(C(=O)N2CCOCC2)cc1[N+](=O)[O-])C1CCCCC1	67.1	57.5*	nt	nt	-65.4	nt
COc1ccc(NC(=S)Nc2ccccn2)c(OC)c1	nt	69.1*	-57.8	nt	-51.3	54.9*
C(#Cc1ccccc1)C[N+]1(CC#Cc2cccc3ccccc23)CCCC1	-61.0	nt	63.4*	8.2	?	0.2
CC(C)(C)[S@](=O)N1Cc2cc(C(=O)O)nc(-c3cccc(-c4cccc(F)c4)c3)c2[C@@H]1CCO	nt	nt	9.9	-5.4	nt	nt
C[C@@H]1CN([C@@H](C)CO)C(=O)Cc2cc(NC(=O)Nc3ccccc3)ccc2O[C@H]1CN(C)S(C)(=O)=O	nt	-3.7	-9.7	14.2	nt	nt
Cc1ccc2nsnc2c1NC(=O)Cc1ccc(Cl)cc1	1.1	8.4	7.1	-16.4	-5.1	-2.6
COc1ccc(CN(C)C[C@H]2Oc3ccc(NC(=O)C4CCCCC4)cc3CC(=O)N([C@@H](C)CO)C[C@@H]2C)cc1	nt	-2.2	nt	-0.3	nt	nt
CCOC(=O)C(CC(=O)c1ccccc1)CC(=O)c1ccccc1	86.8*	56.9*	-125.5	-63.3	-88.0	6.0
COC(=O)C1=C(C)N(Cc2ccc(C(F)(F)F)cc2)C(=NCc2ccccc2)NC1c1ccc(C(F)(F)F)cc1 (centres undefined)	nt	nt	84.4*	43.3	nt	-17.1
COCC(C)NC(=O)c1cc2cccc([N+](=O)[O-])c2[nH]1 (centres undefined)	-25.0	nt	8.7	0.9	27.0	1.2
NS(=O)(=O)c1ccc(N/N=C/C=C/c2ccccc2[N+](=O)[O-])cc1	64.5	83.1*	-163.7	-88.8	-56.8	25.1
C=CCNc1nc(Nc2ccc(OC)c(OC)c2)c2sc(-c3ccccc3)cc2n1	nt	-6.8	nt	56.1*	nt	5.2
SMILES	MITF TRPM1 HTS	esBAF inh	PAX8 reporter	EWS-Fli inh	MITF TRPM1 inh	Wnt act
COc1ccc(CCNC(=O)Nc2ccc3c(c2)c(=O)n(C)n3Cc2ccc(F)cc2)cc1OC	nt	-1.2	4.7	-3.0	nt	-0.3
CCOc1ccc(-n2c(SCc3cc(=O)oc4cc(C)ccc34)nnc2-c2cccnc2)cc1	1.1	nt	65.3*	9.6	-0.9	-2.8
COc1ccc2c(c1OC)C(=O)N1c3ccccc3COC21 (centres undefined)	?	34.0	nt	nt	-71.8	nt
CO[C@H]1CN(C)C(=O)c2cc(NC(=O)NC(C)C)ccc2OC[C@H](C)N(C(=O)NC(C)C)C[C@@H]1C	nt	-0.7	-0.3	-2.7	nt	nt
c1ccc(C2Nc3ccccc3Oc3ccccc32)cc1 (centres undefined)	2.0	-8.2	nt	nt	-2.8	nt
Nc1c(-c2cccc(Cl)c2)cnn1-c1ccccc1	67.8	51.8*	-83.8	-94.8	-65.1	13.6
Cc1noc(C)c1S(=O)(=O)Nc1ccc2c(c1)C(=O)N([C@@H](C)CO)C[C@@H](C)[C@@H](CN(C)Cc1ccc(Oc3ccccc3)cc1)O2	nt	2.3	nt	13.6	nt	nt
CC[n+]1c(/C=C2/C=C(C)CC(C)C2)sc2ccccc21 (centres undefined)	-31.6	nt	22.9	28.0	34.7	-1.2
CC(C)Oc1ccc(C2CC(=O)N(c3ccc(C(=O)O)cc3)C2=O)cc1 (centres undefined)	3.3	-1.1	-15.5	3.8	-2.4	-1.4
COc1ccc(Cn2c(C3CC3)nc3ccc(NC(=O)C4CC4)cc3c2=O)cc1	118.3*	67.4*	-213.6	nt	-112.7	17.2
COc1ccc(C(=O)Nc2nnc(SCC(=O)NC3CCCC3)s2)c(OC)c1	-11.8	nt	-232.3	nt	13.0	12.8
Cc1cnc(NC(=O)COc2ccc3c(c2)CCC3)s1	40.0	18.4	-81.5	-64.8	-36.3	43.1*
CC(C)(C)C(=O)N1CCN(c2ccc(NC(=O)c3ccc([N+](=O)[O-])o3)cc2)CC1	-81.5	-27.8	100.9*	53.5*	81.4*	-11.5
C/C(=N\NC(=O)c1ccncc1)c1cccc(NC(=O)c2ccc(C(C)(C)C)cc2)c1	37.3	38.2	-161.9	-37.0	-40.5	34.8*
COC(=O)C1=CN(c2ccc(F)cc2)C(N)=C(C#N)C1c1ccc(-c2ccccc2)cc1 (centres undefined)	nt	nt	7.2	2.5	nt	-3.4
C[C@@H]1CN([C@H](C)CO)C(=O)c2cccc(NS(C)(=O)=O)c2O[C@@H]1CN(C)S(=O)(=O)c1ccc(F)cc1	nt	-1.0	nt	-4.2	nt	nt
CC(=O)c1cccc(OCc2cc(C(=O)NCc3nc(C)c(C)s3)no2)c1	67.8	48.0*	-151.3	nt	-65.5	10.3
CO[C@@H]1CN(C)C(=O)c2cc(NS(C)(=O)=O)ccc2OC[C@H](C)N(Cc2cocn2)C[C@H]1C	nt	nt	-25.9	-0.6	nt	nt
O=C(Nc1ccc(C(=O)Oc2ccccc2)c(O)c1)c1ccccc1	53.7	nt	-17.7	-6.9	-47.5	27.8
S=C(Nc1nc2c(s1)CCCC2)NC1CC1	51.8	50.9*	-187.3	nt	-52.0	11.1
Cc1nc(CSc2ccc(Cl)cc2)cc(NCc2ccccc2)n1	5.5	2.4	nt	nt	-7.5	nt
O=C(NCc1ccccc1F)c1ccc2c(c1)OCO2	24.8	13.9	nt	nt	-24.1	-1.1
